Assay outcomes from PubChem BioAssay.
A selection: hits, their analogues and other compounds. The true share with any hit is near 4%.
Gli-Sufu antag = antagonists of Gli-Sufu signaling. AID 588413. inhibition, % at 5 µM. 340,000 compounds, 0.74% hits. Sufu-KO-LIGHT fibroblasts, Gli luciferase reporter luminescence;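 active = inhibition above about 55%, limit read from the data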
Mdm2-MdmX inh = disrupts the human Mdm2-MdmX interaction. inhibition, % at 8 µM. 330,000 compounds, 3% hits. SaOS-2 split-luciferase Mdm2/MdmX complementation, luminescence. O15151+Q00987;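 active = inhibition of at least 50% at 8 µM in the primary screen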
Target sequence (O15151 whole entry, looked up): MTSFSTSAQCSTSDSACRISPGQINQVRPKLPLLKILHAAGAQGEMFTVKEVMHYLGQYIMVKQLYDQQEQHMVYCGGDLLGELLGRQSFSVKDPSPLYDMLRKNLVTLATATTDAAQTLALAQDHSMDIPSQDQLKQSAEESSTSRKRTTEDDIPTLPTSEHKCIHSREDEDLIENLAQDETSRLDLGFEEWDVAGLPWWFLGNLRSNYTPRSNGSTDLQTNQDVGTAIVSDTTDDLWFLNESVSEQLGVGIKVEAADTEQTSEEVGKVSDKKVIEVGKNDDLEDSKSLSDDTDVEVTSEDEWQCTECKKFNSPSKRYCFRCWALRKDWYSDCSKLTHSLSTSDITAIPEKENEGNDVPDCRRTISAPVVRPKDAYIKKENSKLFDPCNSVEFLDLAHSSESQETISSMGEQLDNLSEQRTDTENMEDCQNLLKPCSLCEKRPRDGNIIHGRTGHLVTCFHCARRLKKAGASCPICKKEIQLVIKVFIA
Target sequence (Q00987 whole entry, looked up): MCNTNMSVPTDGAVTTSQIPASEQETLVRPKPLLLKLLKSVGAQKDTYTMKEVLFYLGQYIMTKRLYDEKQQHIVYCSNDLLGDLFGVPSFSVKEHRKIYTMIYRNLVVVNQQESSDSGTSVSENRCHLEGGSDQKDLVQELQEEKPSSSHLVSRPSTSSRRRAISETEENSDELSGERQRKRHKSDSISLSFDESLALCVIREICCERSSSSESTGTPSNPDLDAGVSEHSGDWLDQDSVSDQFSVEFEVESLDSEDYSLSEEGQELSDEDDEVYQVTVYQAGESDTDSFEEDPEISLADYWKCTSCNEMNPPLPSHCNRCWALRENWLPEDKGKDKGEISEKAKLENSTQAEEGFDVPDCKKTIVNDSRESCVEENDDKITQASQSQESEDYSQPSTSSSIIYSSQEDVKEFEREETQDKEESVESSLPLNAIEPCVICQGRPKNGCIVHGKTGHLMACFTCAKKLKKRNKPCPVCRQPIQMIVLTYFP
Shn3 inh set2 = reduces Shn3 3'UTR luciferase signal in osteoblasts | 360,000 compounds, 0.52% hits | Clone20 osteoblast Shn3 3'UTR firefly luciferase, 24 h | inhibition, % at 12.5 µM;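 active = mean inhibition of at least 75% with every replicate also reaching 75%; inconclusive = mean inhibition at least 75% but some replicate below; inactive = mean inhibition below 75%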
Beta cell apopt = blocks beta cell apoptosis; INS-1E cytokine-induced death, ATP luminescence, 48 h; percent of positive-control rescue, neutral wells zero; protection from apoptosis, % (no concentration beside the values); 300,000 compounds, 0.8% hits;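 active = Every replicate reaches about 75%, or at least half do and their mean reaches it too, limit read from the data; inconclusive = At least half of replicates reach the limit but their mean does not; inactive = Under half of replicates reach the limit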;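 also: higher means more ATP so stronger rescue from cytokine killing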
CSC inhib = cancer stem cell inhibition; cancer stem cell-like cells viability, luminescence; inhibition, % at 7.5 µM; 300,000 compounds, 1.1% hits; in the data active = inhibition above about 75%; inconclusive = no clear call, values can overlap the other calls; tested in HMLE shEcad cells
PAX8 inh HTS = lowers PAX8-driven luciferase in RMG-I cells. RMG-I TPO-luciferase reporter, SteadyGlo, 24 h. AID 652154. 360,000 compounds, 1.2% hits. inhibition, % at 12.6 µM;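 active = mean replicate inhibition at least 60% with every replicate also reaching 60%; inconclusive = only one of the two criteria is met; inactive = mean below 60% and not all replicates reaching 60%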;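 also: luciferase light reporting Pax8 driven TPO promoter activity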
Mdm2 MdmX conf = confirmation of human Mdm2/MdmX interaction inhibitors; shares compounds with Mdm2-MdmX inh; Mdm2-MdmX binding, luminescent assay; inhibition, % at 8 µM; 10,000 compounds, 55% hits; AID 489028; in the data active = inhibition above about 40%
Full FLuc ctr = counter-screen for Mdm2/MdmX inhibitors: full-length luciferase; inhibition, % at 8 µM; shares compounds with Mdm2-MdmX inh; SaOS-2 full-length luciferase counterscreen, luminescence; 6,200 compounds, 77% hits;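 active = mean inhibition at 8 µM reaching about 37%, which flags the compound as non-specific, limit read from the data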;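 also: p53-null SaOS-2 cells with luciferase driven by a doxycycline-inducible promoter; compound on cells about two nights before reading with doxycycline added after day one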
Of the large screens only hits and unclear results are named; the others gave an inactive call (follow-up assays come after a bar, where shown).

CN(C)C(=O)CCc1ccc2c3c([nH]c2c1)[C@]1(CCC2CCCC2)[C@@H](C(=O)N2CCOCC2)C[C@H](CC(=O)NCC24CC5CC(CC(C5)C2)C4)C(=O)N1CC3	Mdm2-MdmX inh 70 (no result: Beta cell apopt, CSC inhib) | Mdm2 MdmX conf 63 | Full FLuc ctr 44
C[C@H](CO)N1C[C@H](C)[C@H](CN(C)S(=O)(=O)c2cn(C)cn2)Oc2ccc(NC(=O)Nc3cccc4ccccc34)cc2CC1=O	none (no result: Gli-Sufu antag, Mdm2-MdmX inh, Shn3 inh set2, Beta cell apopt, CSC inhib)
Cc1ccc(-n2nc3c(N4CCC(C(=O)NCCc5cccs5)CC4)nnc(C)c3c2C)cc1	Mdm2-MdmX inh 55, PAX8 inh HTS 71 | Mdm2 MdmX conf inactive | Full FLuc ctr 89
C=C(C(=O)c1ccccc1)C(C)CC(=O)c1ccccc1 (stereo not given)	Mdm2-MdmX inh 64, PAX8 inh HTS 62 | Mdm2 MdmX conf 61 | Full FLuc ctr inactive
O=C(c1cccc(S(=O)(=O)NCc2ccccc2)c1)N1CCN(c2cccc(C(F)(F)F)c2)CC1	Mdm2-MdmX inh 62.3 | Mdm2 MdmX conf 70.0 | Full FLuc ctr 55.5
COc1ccc(-n2nc(C(=O)Nc3ccc4c(c3)OCO4)c3c4ccccc4n(C)c3c2=O)cc1	none (no result: Shn3 inh set2)
Cc1noc(C)c1NC(=O)Nc1ccc2c(c1)C(=O)N([C@H](C)CO)C[C@H](C)[C@@H](CN(C)S(=O)(=O)c1ccc(F)cc1)OCCCC[C@@H](C)O2	none (no result: Gli-Sufu antag, Mdm2-MdmX inh, Shn3 inh set2, Beta cell apopt, CSC inhib)
C[C@H]1CN([C@@H](C)CO)C(=O)c2cc(NS(=O)(=O)c3ccccc3)ccc2O[C@@H]1CN(C)C(=O)Nc1cccc2ccccc12	none (no result: Gli-Sufu antag, Mdm2-MdmX inh, Shn3 inh set2, Beta cell apopt, CSC inhib)
O=C(O)c1ccc(Cl)c(S(=O)(=O)N(Cc2ccccc2)c2ccc(Cl)cc2)c1	none
CC(=O)Nc1cccc(C(=O)/C=C/c2ccc(C)cc2)c1	Mdm2-MdmX inh 57.3, PAX8 inh HTS 74.8 | Mdm2 MdmX conf 51.7 | Full FLuc ctr 54.4
Nc1nc(-c2ccccc2)nc(-c2ccccc2O)n1	Mdm2-MdmX inh 62 | Mdm2 MdmX conf inactive
C[C@H](CO)N1C[C@H](C)[C@H](CN(C)S(=O)(=O)c2cccs2)Oc2ccc(NC(=O)C3CC3)cc2CC1=O	none (no result: Gli-Sufu antag, Mdm2-MdmX inh, Shn3 inh set2, Beta cell apopt, CSC inhib)
CO[C@H]1CN(C)C(=O)c2cc(NC(=O)c3ccc4c(c3)OCO4)ccc2OC[C@H](C)NC[C@@H]1C	none (no result: Gli-Sufu antag, Mdm2-MdmX inh, Shn3 inh set2, Beta cell apopt, CSC inhib)
COc1ccc(NC(=O)N(C)C[C@@H]2OCCCC[C@@H](C)Oc3ccc(NC(=O)Nc4cccc5ccccc45)cc3C(=O)N([C@H](C)CO)C[C@@H]2C)cc1	none (no result: Gli-Sufu antag, Mdm2-MdmX inh, Shn3 inh set2, Beta cell apopt, CSC inhib)
CCc1ccc(C(O)(CC(C)C)C(CN2CCOCC2)c2ccccc2)cc1 (stereo not given)	Mdm2-MdmX inh 83 | Mdm2 MdmX conf 85 | Full FLuc ctr inactive
C[C@@H]1CCCCO[C@H](CN(C)C(=O)Nc2ccccc2)[C@H](C)CN([C@@H](C)CO)C(=O)c2cc(NC(=O)c3ccccc3)ccc2O1	none (no result: Gli-Sufu antag, Mdm2-MdmX inh, Shn3 inh set2, Beta cell apopt, CSC inhib)
O=C(N/N=C/c1ccc([N+](=O)[O-])o1)C1CCCC1	none
COc1cccc(C(=O)Nc2ccc3nc(N4CCN(c5ncccn5)CC4)cc(C)c3c2)c1OC	Mdm2-MdmX inh 97.9 (no result: Gli-Sufu antag, Shn3 inh set2, PAX8 inh HTS) | Mdm2 MdmX conf 88.2 | Full FLuc ctr inactive
COc1ccc(-n2nc(C(=O)NCC(=O)Nc3ccccn3)c3ccccc3c2=O)cc1Cl	Mdm2-MdmX inh 88 (no result: Beta cell apopt, CSC inhib) | Mdm2 MdmX conf inactive
Cc1noc(C)c1S(=O)(=O)N(C)C[C@H]1Oc2ccc(NC(=O)Nc3ccc4c(c3)OCO4)cc2CC(=O)N([C@H](C)CO)C[C@@H]1C	none (no result: Gli-Sufu antag, Mdm2-MdmX inh, Shn3 inh set2, Beta cell apopt, CSC inhib)
Cc1cnc(NC(=O)C2CC(=O)N(c3cccc(Cl)c3)C2)s1 (stereo not given)	Mdm2-MdmX inh 93 | Mdm2 MdmX conf 89 | Full FLuc ctr 82
CCOC(=O)C1=C(C)NC(SC)=C(C#N)C1CC(C)C (stereo not given)	Mdm2-MdmX inh 55 | Mdm2 MdmX conf 62 | Full FLuc ctr 66
Cc1csc2nc(O)c(C(=O)NC3CCCCC3)c(=O)n12	Mdm2-MdmX inh 63 (no result: Beta cell apopt) | Mdm2 MdmX conf 66 | Full FLuc ctr inactive
Cc1nc2nc(-c3ccc(Cl)cc3)cn2nc1C	none (no result: Beta cell apopt, PAX8 inh HTS)
CCS(=O)(=O)NCC[C@H]1CC[C@H](NS(=O)(=O)c2cccc(F)c2)[C@H](CO)O1	none (no result: Gli-Sufu antag, Mdm2-MdmX inh, Shn3 inh set2, Beta cell apopt, CSC inhib)
Cc1ccc(C)c(NC(=S)NC(NC(=O)/C=C/c2ccccc2)C(Cl)(Cl)Cl)c1 (stereo not given)	Mdm2-MdmX inh 81.3, PAX8 inh HTS 67.7 | Mdm2 MdmX conf 74.0 | Full FLuc ctr inactive
